The values that follow come from article PMC5540273 (PLoS ONE, 2017).

For one experiment, the system named is CDK4-cyclinD3. The note with it: concentration: 1 μM, replicates: in singlicate; n = 1.
In another experiment the test system is CDK4. The note with it: concentration: 1 μM, replicates: in singlicate, n = 1.
A further experiment has as its system CDK5. The note with it: concentration: 1 μM, replicates: in singlicate; n = 1.
In another experiment the test system is CDK7. The note with it: concentration: 1 μM, replicates: in singlicate, n = 1.
A further experiment relates to CDK8. The note with it: concentration: 1 μM, replicates: in singlicate, n = 1.
In the next experiment the test system is CDK9. The note with it: concentration: 1 μM, replicates: in singlicate, n = 1.
A further experiment concerns CDKL1. The note with it: concentration: 1 μM, replicates: in singlicate, n = 1.
The test system of the next experiment is CDKL2. The note with it: concentration: 1 μM, replicates: in singlicate, n = 1.
Another experiment has as its system CDKL3. The note with it: concentration: 1 μM, replicates: in singlicate; n = 1.
The test system of another experiment is CDKL5. The note with it: concentration: 1 μM, replicates: in singlicate; n = 1.
Another experiment concerns CHEK1. The note with it: concentration: 1 μM, replicates: in singlicate, n = 1.
The subject of another experiment is CHEK2. The note with it: concentration: 1 μM, replicates: in singlicate, n = 1.
The test system of a further experiment is CIT. The note with it: concentration: 1 μM, replicates: in singlicate, n = 1.
The subject of the next experiment is CLK1. The note with it: concentration: 1 μM, replicates: in singlicate, n = 1.
The next experiment has as its system CLK2. The note with it: concentration: 1 μM, replicates: in singlicate, n = 1.
A further experiment deals with CLK3. The note with it: concentration: 1 μM, replicates: in singlicate, n = 1.
The next experiment relates to CLK4. The note with it: concentration: 1 μM, replicates: in singlicate, n = 1.
The subject of a further experiment is CSF1R-autoinhibited. The note with it: concentration: 1 μM, replicates: in singlicate, n = 1.
The test system of a further experiment is CSF1R. The note with it: concentration: 1 μM, replicates: in singlicate, n = 1.
The subject of the next experiment is CSK. The note with it: concentration: 1 μM, replicates: in singlicate; n = 1.

Structures are written as SMILES. Several values for one entry are separate records, joined by “and”; a condition that tells them apart may be missing. Identical values can stand only once. Like-named read-outs stand apart in the source and are kept apart here.
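Note: KINOMEscan kinase panel screen.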

`[2H]C([2H])(c1cccc(C(F)(F)F)c1C)n1ccn2c(=O)nc(N3CCOCC3)cc12` [GSK2336394]: the “%Inh” value in the experiment on CDK4-cyclinD3 is 0%; in the experiment on CDK4 it was 14%; with CDK5 it was 0%; in the experiment with CDK7, 0%; with CDK8, 2%; with CDK9, 0%. In addition, the “%Inh” value in the experiment on CDKL1 amounted to 8%; in the experiment with CDKL2, 22%; in the experiment on CDKL3, 0%; with CDKL5, 0%; with CHEK1, 0%; in the experiment on CHEK2 it was 0%. The “%Inh” value with CIT came out at 11%; in the experiment with CLK1, 20%; in the experiment on CLK2, 0%; in the experiment with CLK3, 14%; in the experiment with CLK4 it was 12%; with CSF1R-autoinhibited, 0%. Further, the “%Inh” value with CSF1R and in the experiment with CSK was 0% in each case.

Regarding `CCc1ccnc(/C=C/c2n[nH]c3cc(Sc4ccccc4C(=O)NC)ccc23)c1`, the “%Inh” value with CDK4-cyclinD3 came out at 0%; in the experiment with CDK4, 0%; in the experiment on CDK5, 1%; with CDK7, 0%; with CDK8 it was 0%; with CDK9, 10%. The “%Inh” value in the experiment with CDKL1 is on record as 3%; with CDKL2, 0%; with CDKL3 it was 2%; in the experiment with CDKL5 it was 12%; in the experiment with CHEK1, 0%; in the experiment on CHEK2, 8%. The “%Inh” value in the experiment on CIT is 0%; in the experiment on CLK1 it was 0%; in the experiment with CLK2, 0%; in the experiment with CLK3, 0%; in the experiment with CLK4 it was 0%; in the experiment with CSF1R-autoinhibited it was 66%. The “%Inh” value in the experiment on CSF1R is listed as 99.9%; in the experiment on CSK it was 12%.

As for `O=C(Nc1n[nH]c2cc(-c3cccc(F)c3)ccc12)C1CC1` [SB-735464], the “%Inh” value is given as 7% with CDK4-cyclinD3; 44% in the experiment with CDK4; 3% with CDK5; 0% with CDK7; 0% in the experiment with CDK8; 0% with CDK9. For the same molecule, the “%Inh” value in the experiment with CDKL1 is 6%; in the experiment on CDKL2, 57%; with CDKL3 it was 28%; in the experiment with CDKL5, 4%; in the experiment with CHEK1 it was 0%; in the experiment on CHEK2 it was 0%. Also, the “%Inh” value in the experiment on CIT is given as 20%; with CLK1 it was 12%; in the experiment with CLK2 it was 9%; in the experiment with CLK3, 22%; with CLK4, 7%; in the experiment with CSF1R-autoinhibited, 0%. In addition, the “%Inh” value in the experiment on CSF1R and in the experiment on CSK was 2% each time.

With `CCCCCc1nc2c(N)ncnc2n1CCCCC` [SKF-97255], the “%Inh” value with CDK4-cyclinD3 is on record as 0%; in the experiment with CDK4, 13%; in the experiment on CDK5, 0%; in the experiment on CDK7, 2%; in the experiment with CDK8 it was 8%; in the experiment on CDK9, 0%. Also, the “%Inh” value was found to be 26% in the experiment with CDKL1; 0% in the experiment on CDKL2; 16% in the experiment on CDKL3; 7% with CDKL5; 0% in the experiment with CHEK1; 0% with CHEK2. The “%Inh” value in the experiment with CIT is recorded as 9%; with CLK1, 24%; with CLK2, 14%; with CLK3 it was 3%; in the experiment on CLK4 it was 17%; in the experiment with CSF1R-autoinhibited, 0%. For the same molecule, the “%Inh” value in the experiment with CSF1R is listed as 17%; in the experiment on CSK, 0%.

On to `CC(C)Oc1ccc2c(-c3ccnc(Nc4ccc(N5CCN(C)CC5)cc4)n3)cnn2n1` [GW696155], for which the “%Inh” value with CDK4-cyclinD3 stood at 97.8%; with CDK4, 58%; in the experiment on CDK5, 0%; with CDK7, 99.8%; in the experiment with CDK8, 8%; in the experiment with CDK9, 21%. Moreover, the “%Inh” value in the experiment with CDKL1 is 34%; with CDKL2, 99.6%; in the experiment with CDKL3 it was 92%; in the experiment on CDKL5, 43%; in the experiment with CHEK1, 0%; in the experiment on CHEK2, 67%. Besides, the “%Inh” value in the experiment on CIT is listed as 98.7%; in the experiment on CLK1, 97%; in the experiment with CLK2 it was 96.8%; in the experiment with CLK3, 1%; in the experiment on CLK4, 93.7%; in the experiment on CSF1R-autoinhibited, 58%. Further, the entries for the “%Inh” value in the experiment with CSF1R and with CSK were 65% and 34%, respectively.

As to `Cc1cccc(-c2nc(Nc3ccc4ncsc4c3)c3ccccc3n2)n1` [GW867588], the “%Inh” value in the experiment on CDK4-cyclinD3 was determined as 0%; in the experiment on CDK4, 7%; with CDK5, 0%; in the experiment with CDK7, 17%; in the experiment with CDK8 it was 43%; with CDK9 it was 3%. In addition, the “%Inh” value in the experiment on CDKL1 came out at 1%; in the experiment on CDKL2 it was 0%; in the experiment with CDKL3, 1%; in the experiment with CDKL5 it was 0%; in the experiment with CHEK1 it was 0%; in the experiment on CHEK2 it was 7%. For the same molecule, the “%Inh” value with CIT came to 13%; in the experiment on CLK1, 1%; with CLK2 it was 9%; in the experiment on CLK3, 0%; in the experiment on CLK4, 0%; in the experiment with CSF1R-autoinhibited, 4%. The “%Inh” value stood at 0% in the experiment with CSF1R and 3% with CSK.

`NCCNS(=O)(=O)c1ccc(-c2ccnc3[nH]ccc23)cc1` [GSK977617]: the “%Inh” value is 0% with CDK4-cyclinD3; 34% and 27% in the experiment on CDK4 (1 µM); 0% in the experiment on CDK5; 85% and 74% in the experiment on CDK7 (1 µM); 20% and 19% in the experiment on CDK8 (1 µM); 5% and 26% in the experiment with CDK9 (1 µM). The “%Inh” value in the experiment with CDKL1 (1 µM) is 10% and 1%; in the experiment on CDKL2 (1 µM), 0% and 8%; in the experiment on CDKL3 it was 0%; with CDKL5, 0%; in the experiment on CHEK1 (1 µM) it was 8% and 21%; in the experiment with CHEK2 (1 µM), 72% and 63%. The “%Inh” value with CIT (1 µM) is 65% and 48%; with CLK1 (1 µM) it was 95.5% and 95.4%; in the experiment with CLK2 (1 µM), 94.8% and 95.5%; in the experiment with CLK3 (1 µM), 64% and 83%; in the experiment on CLK4 (1 µM), 97.7% and 96%; in the experiment with CSF1R-autoinhibited (1 µM), 11% and 0%. Also, the “%Inh” value was 46% and 19% in the experiment on CSF1R (1 µM); 0% in the experiment with CSK.

For `COc1ccc(Nc2nccc(N3CCC(NC(=O)Nc4cccc(C(C)=O)c4)C3)n2)cc1` (stereo not shown) [GSK1379731], the “%Inh” value with CDK4-cyclinD3 came to 0%; in the experiment on CDK4 it was 8%; with CDK5, 0%; in the experiment with CDK7, 0%; in the experiment on CDK8, 61%; with CDK9, 0%. Further, the “%Inh” value in the experiment with CDKL1 was 1%; with CDKL2, 43%; in the experiment with CDKL3, 0%; with CDKL5 it was 0%; with CHEK1, 0%; with CHEK2, 0%. In addition, the “%Inh” value with CIT is listed as 0%; with CLK1 it was 5%; with CLK2, 0%; in the experiment on CLK3, 5%; in the experiment on CLK4, 2%; in the experiment on CSF1R-autoinhibited, 0%. Also, the “%Inh” value with CSF1R and in the experiment on CSK was 0% each time.

With `Cc1cccc(-c2nc(-c3ccc(S(C)(=O)=O)cc3)sc2-c2ccncc2)c1`, the “%Inh” value in the experiment with CDK4-cyclinD3 amounted to 19%; in the experiment with CDK4, 0%; in the experiment on CDK5, 12%; with CDK7, 25%; in the experiment on CDK8, 9%; with CDK9, 0%. In addition, the “%Inh” value in the experiment on CDKL1 is recorded as 0%; in the experiment with CDKL2, 4%; in the experiment with CDKL3, 0%; with CDKL5, 7%; with CHEK1 it was 0%; with CHEK2, 1%. For the same molecule, the “%Inh” value with CIT amounted to 9%; with CLK1, 0%; with CLK2, 0%; with CLK3, 0%; in the experiment on CLK4, 11%; in the experiment with CSF1R-autoinhibited it was 0%. The “%Inh” value with CSF1R was 9%; in the experiment on CSK it was 8%.

For the molecule `c1ccc(-c2cc(-c3c[nH]nc3-c3ccccn3)ccn2)cc1` [GW576604], the “%Inh” value with CDK4-cyclinD3 amounted to 0%; in the experiment with CDK4, 49%; with CDK5 it was 0%; with CDK7, 0%; in the experiment with CDK8, 13%; in the experiment on CDK9 it was 0%. Further, the “%Inh” value with CDKL1 turned out to be 0%; in the experiment with CDKL2 it was 0%; in the experiment on CDKL3 it was 0%; in the experiment with CDKL5, 0%; in the experiment on CHEK1 it was 0%; with CHEK2, 6%. Moreover, the “%Inh” value in the experiment on CIT turned out to be 27%; in the experiment on CLK1 it was 5%; in the experiment on CLK2, 12%; with CLK3, 0%; with CLK4 it was 11%; in the experiment with CSF1R-autoinhibited, 26%. Moreover, the “%Inh” value in the experiment with CSF1R and in the experiment on CSK was 0% in each case.

For the molecule `Cc1nnc(-c2ccc3ncc(-c4ccc(S(C)=O)cc4)n3c2)o1` (stereo not shown), the “%Inh” value in the experiment on CDK4-cyclinD3 came to 0%; in the experiment on CDK4 it was 0%; with CDK5, 0%; in the experiment with CDK7, 0%; with CDK8, 13%; in the experiment on CDK9, 0%. The “%Inh” value with CDKL1 came to 0%; in the experiment on CDKL2, 4%; in the experiment on CDKL3, 2%; in the experiment on CDKL5 it was 10%; in the experiment on CHEK1, 0%; in the experiment on CHEK2, 0%. The “%Inh” value in the experiment with CIT was 38%; in the experiment on CLK1, 0%; in the experiment on CLK2, 0%; with CLK3, 0%; in the experiment on CLK4, 0%; with CSF1R-autoinhibited it was 7%. Also, the “%Inh” value in the experiment with CSF1R was found to be 17%; in the experiment on CSK, 0%.
